Experimental data published in PubChem BioAssay AID1159580 (chemical genetic matrix, 2015).
Hit rate of the full screen: of about 5,500 compounds, about 2,000 (36%) were called active. Roughly 18% stayed inconclusive and do not appear here. Rule as the data show it: active = normalized growth mostly below about 0.91 (no sharp cut-off); inconclusive = no clear call, values can overlap the other calls; inactive = mostly above about 0.92. The list shows a part of the results.

Experiment: chemical genetic growth profiling, strain panel (AID 1159580);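 also: tested at 20 µM; growth read once vehicle control cultures reached saturation at 30 °C; 1 = growth at the plate median or of vehicle wells; lower values mean less growth of the strain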
Details: growth OD

Measured: normalized growth

COc1cc2c(cc1OC)C(=O)c1ccc(OC)c(OC)c1OCC(=O)C2
inactive: S. cerevisiae deletion strains, locus YAL013W, strain DEP1, active compounds read low 1.01 | S. cerevisiae deletion strains, locus YBR021W, strain FUR4, active compounds read low 1.08 | S. cerevisiae deletion strains, locus YBR229C, strain ROT2, active compounds read low 1.01 | S. cerevisiae deletion strains, locus YCL029C, strain bik1, active compounds read low 1.01 | S. cerevisiae deletion strains, locus YDL035C, strain GPR1, active compounds read low 1.05 | S. cerevisiae deletion strains, locus YDL074C, strain BRE1, active compounds read low 1.05 | S. cerevisiae deletion strains, locus YDL101C, strain DUN1, active compounds read low 0.993 | S. cerevisiae deletion strains, locus YDL185W, strain tfp1, active compounds read low 0.982 | S. cerevisiae deletion strains, locus YDL192W, strain arf1, active compounds read low 1.04 | S. cerevisiae deletion strains, locus YDR101C, strain arx1, active compounds read low 1.06 | S. cerevisiae deletion strains, locus YDR162C, strain NBP2, active compounds read low 1.04 | S. cerevisiae deletion strains, locus YDR318W, strain mcm21, active compounds read low 1.01 | S. cerevisiae deletion strains, locus YDR388W, active compounds read low 1.01 | S. cerevisiae deletion strains, locus YDR502C, strain sam2, active compounds read low 0.991 | S. cerevisiae deletion strains, locus YEL061C, strain CIN8, active compounds read low 1.01 | S. cerevisiae deletion strains, locus YER110C, active compounds read low 1.01 | S. cerevisiae deletion strains, locus YER155C, strain BEM2, active compounds read low 0.992 | S. cerevisiae deletion strains, locus YER167W, strain BCK2, active compounds read low 0.995 | S. cerevisiae deletion strains, locus YGL078C, strain dbp3, active compounds read low 0.963 | S. cerevisiae deletion strains, locus YGL086W, strain mad1, active compounds read low 1.02 | S. cerevisiae deletion strains, locus YGL248W, strain PDE1, active compounds read low 0.994 | S. cerevisiae deletion strains, locus YGR078C, strain PAC10, active compounds read low 1.02 | S. cerevisiae deletion strains, locus YGR135W, strain pre9, active compounds read low 0.968 | S. cerevisiae deletion strains, locus YGR252W, strain gcn5, active compounds read low 1.05 | S. cerevisiae deletion strains, locus YHR030C, strain SLT2, active compounds read low 1 | S. cerevisiae deletion strains, locus YHR079C, strain IRE1 (second series), active compounds read low 1 | S. cerevisiae deletion strains, locus YHR094C, strain hxt1, active compounds read low 0.991 | S. cerevisiae deletion strains, locus YHR129C, strain ARP1, active compounds read low 1 | S. cerevisiae deletion strains, locus YHR200W, strain rpn10, active compounds read low 1.02 | S. cerevisiae deletion strains, locus YIL066C, strain RNR3, active compounds read low 1.01 | S. cerevisiae deletion strains, locus YIL073C, strain SPO22, active compounds read low 0.954 | S. cerevisiae deletion strains, locus YIL125W, strain kgd1, active compounds read low 1.01 | S. cerevisiae deletion strains, locus YIR030C, strain dcg1, active compounds read low 1 | S. cerevisiae deletion strains, locus YJL095W, strain BCK1, active compounds read low 1.01 | S. cerevisiae deletion strains, locus YJL134W, strain LCB3, active compounds read low 1.01 | S. cerevisiae deletion strains, locus YJL168C, strain set2, active compounds read low 1 | S. cerevisiae deletion strains, locus YJL187C, strain SWE1 (second series), active compounds read low 1.01 | S. cerevisiae deletion strains, locus YJR043C, strain POL32, active compounds read low 1.09 | S. cerevisiae deletion strains, locus YJR075W, strain HOC1, active compounds read low 0.997 | S. cerevisiae deletion strains, locus YKL009W, strain mrt4, active compounds read low 1.01 | S. cerevisiae deletion strains, locus YKL068W, active compounds read low 0.988 | S. cerevisiae deletion strains, locus YKL085W, strain MDH1 (second series), active compounds read low 0.962 | S. cerevisiae deletion strains, locus YKL085W, strain MDH1, active compounds read low 0.962 | S. cerevisiae deletion strains, locus YKR001C, strain vps1, active compounds read low 1 | S. cerevisiae deletion strains, locus YLR039C, strain RIC1, active compounds read low 1.03 | S. cerevisiae deletion strains, locus YLR058C, strain SHM2, active compounds read low 1.01 | S. cerevisiae deletion strains, locus YLR102C, strain apc9, active compounds read low 1.01 | S. cerevisiae deletion strains, locus YLR262C, strain YPT6, active compounds read low 1 | S. cerevisiae deletion strains, locus YLR268W, strain sec22, active compounds read low 1 | S. cerevisiae deletion strains, locus YLR330W, strain CHS5, active compounds read low 1 | S. cerevisiae deletion strains, locus YLR342W, strain FKS1 (second series), active compounds read low 1.13 | S. cerevisiae deletion strains, locus YLR371W, strain rom2, active compounds read low 0.984 | S. cerevisiae deletion strains, locus YLR418C, strain cdc73, active compounds read low 1.01 | S. cerevisiae deletion strains, locus YML016C, strain PPZ1, active compounds read low 1.01 | S. cerevisiae deletion strains, locus YML032C, strain rad52, active compounds read low 1.03 | S. cerevisiae deletion strains, locus YML124C, strain tub3, active compounds read low 0.983 | S. cerevisiae deletion strains, locus YMR078C, strain ctf18, active compounds read low 1 | S. cerevisiae deletion strains, locus YMR223W, strain ubp8, active compounds read low 1.01 | S. cerevisiae deletion strains, locus YMR263W, strain SAP30, active compounds read low 0.993 | S. cerevisiae deletion strains, locus YMR307W, strain GAS1, active compounds read low 1.2 | S. cerevisiae deletion strains, locus YNL067W, strain RPL9B, active compounds read low 0.976 | S. cerevisiae deletion strains, locus YNL233W, strain BNI4, active compounds read low 1.01 | S. cerevisiae deletion strains, locus YNL250W, strain rad50, active compounds read low 0.936 | S. cerevisiae deletion strains, locus YNL271C, strain bni1, active compounds read low 0.976 | S. cerevisiae deletion strains, locus YNL298W, strain CLA4, active compounds read low 1 | S. cerevisiae deletion strains, locus YNL307C, strain MCK1, active compounds read low 0.988 | S. cerevisiae deletion strains, locus YNR052C, strain pop2, active compounds read low 0.996 | S. cerevisiae deletion strains, locus YOL006C, strain TOP1, active compounds read low 1.27 | S. cerevisiae deletion strains, locus YOL012C, strain htz1 0.675 | S. cerevisiae deletion strains, locus YOL147C, strain pex11, active compounds read low 1.01 | S. cerevisiae deletion strains, locus YOR061W, strain CKA2, active compounds read low 1.02 | S. cerevisiae deletion strains, locus YOR069W, strain VPS5, active compounds read low 1 | S. cerevisiae deletion strains, locus YOR136W, strain idh2, active compounds read low 1 | S. cerevisiae deletion strains, locus YOR144C, strain elg1, active compounds read low 1 | S. cerevisiae deletion strains, locus YOR184W, strain ser1, active compounds read low 1.07 | S. cerevisiae deletion strains, locus YOR316C, strain cot1, active compounds read low 0.99 | S. cerevisiae deletion strains, locus YPL055C, strain LGE1, active compounds read low 1.09 | S. cerevisiae deletion strains, locus YPR119W, strain clb2, active compounds read low 0.977 | S. cerevisiae deletion strains, locus YPR141C, strain kar3, active compounds read low 0.972 | S. cerevisiae deletion strains, locus YPR163C, strain tif3, active compounds read low 0.999 | S. cerevisiae deletion strains, locus YPR167C, strain met16, active compounds read low 0.99 | S. cerevisiae deletion strains, strain wtn01, active compounds read low 1.04 | S. cerevisiae strains, strain wild type, active compounds read low 1.04
